{"source": "PubChem BioAssay (NCI)", "note": "About 83,000 compounds went through this panel and 20% of them were active in at least one assay; those are over-represented in the sample as a whole.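 Plates (96-well) were seeded with cells, treated with compound at one concentration, and incubated for 48 hours before percent growth was determined.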 Values without a mark were called inactive. Active and inactive are the calls of the source. Rule for the calls: active = growth percent below 10; inactive = the rest.", "data": [{"system": "SK-MEL-2 melanoma", "experiment": "NCI-60 one-dose screen, 48 h (100 = growth as untreated, 0 = no growth, -100 = all killed)", "settings": "10 µM unless noted", "values": [{"smiles": "COC(=O)c1nc(-c2ccccc2)oc1S(=O)(=O)n1nc(-c2ccccc2)cc1N", "growth": "85.9%"}, {"smiles": "COc1ccc(C(=O)c2cc(OC)c(C)c(OC)c2)cc1OC(=O)CCl", "growth": "35.4%"}, {"smiles": "CC(=O)c1cnc(-c2ccccc2)nc1CBr", "growth": "98.3%"}, {"smiles": "O=C1CC23OC4ON=C(Br)C4C2C(O)c2ccccc2N13", "note": "(stereo not drawn)", "growth": "89.8%"}, {"smiles": "COc1ccc(C(=S)c2cc(OC)c(OC)c(OC)c2)cc1OC(=O)CCl", "growth": "41.9%"}, {"smiles": "COc1ccc2oc(=O)cc(-c3c(C#N)c(N)n4nc(N)c(C#N)c4c3C#N)c2c1", "growth": "91.7%"}, {"smiles": "O=C(Nc1cc(Br)ccn1)c1cc2cc(Nc3nc(-c4ccccc4)nc4ccccc34)ccc2oc1=O", "growth": "90.8%"}, {"smiles": "CC1CCCN(CCCCCOc2ccc3oc4ccc(Cl)cc4c(=O)c3c2)C1", "note": "(stereo not drawn)", "growth": "96.7%"}, {"smiles": "COc1cc(C2=NNC(c3ccc(N(C)C)cc3)C2)cc(OC)c1OC", "note": "(stereo not drawn)", "growth": "60.9%"}, {"smiles": "Cn1c2ccccc2c2c(OC(=O)c3ccccc3)c3c(nc21)-c1ccccc1C3", "growth": "81.1%"}, {"smiles": "COc1cc(C(C)c2ccc3c(ccn3C)c2)cc(OC)c1OC", "note": "(stereo not drawn)", "growth": "30.5%"}, {"smiles": "CC(=O)OCC1SC(OC(C)=O)C(NC(=O)/C=C/CCl)C(OC(C)=O)C1OC(C)=O", "note": "(stereo not drawn)", "growth": "79.9%"}, {"smiles": "C[C@H]1[C@H](C)CC[C@]2(C(=O)OCCCC[P+](c3ccccc3)(c3ccccc3)c3ccccc3)CC[C@]3(C)C(=CC[C@@H]4[C@@]5(C)CC[C@H](OC(=O)C(Cl)Cl)C(C)(C)[C@@H]5CC[C@]43C)[C@H]12", "growth": "-63.8% (active)"}, {"smiles": "O=C1C(=O)c2c(nc3ccc(C(F)(F)F)cn23)-c2ccccc21", "growth": "-67.1% (active)"}, {"smiles": "COc1ccc2[nH]c(-c3ccccc3)c(C=C(C#N)C#N)c2c1", "growth": "24.1%"}, {"smiles": "NC(=N\\N=C\\c1ccccc1O)/C(N)=N/N=C/c1ccccc1O", "growth": "94.8%"}, {"smiles": "Cc1ccc(-c2nc(C#N)c(S(=O)(=O)N(C)CCO)o2)cc1", "growth": "80.4%"}, {"smiles": "CC[C@H](Nc1ncnc2nc[nH]c12)c1nc2cccc(CC(=O)c3ccc(C(=O)NO)cc3)c2c(=O)n1-c1ccccc1", "growth": "77.5%"}, {"smiles": "NC(=O)c1ccc2nc3c(n2c1)C(=O)C(=O)c1ccccc1-3", "growth": "-71.2% (active)"}, {"smiles": "COc1cccc(C(=O)OCCn2nc3c4c(cccc42)C(=O)c2ccccc2-3)c1O", "growth": "78.7%"}, {"smiles": "COc1ccc(C(C)c2cc(OC)c(OC)c(OC)c2)cc1", "note": "(stereo not drawn)", "growth": "33.6%"}, {"smiles": "C#C[C@@]1(O)[C@@H](CO)O[C@@H](n2ccc3c(N)ncnc32)[C@@H]1O", "growth": "-8.72% (active)"}, {"smiles": "COc1cc(NC(=O)COc2cc(C)nc3ccc(OC)cc23)cc(OC)c1", "growth": "92.2%"}, {"smiles": "CN1CCN(C(=O)[C@@]2(C)CC[C@]3(C)CC[C@]4(C)C(=CC[C@@H]5[C@@]6(C)CC[C@H](OC(=O)c7cccnc7)C(C)(C)[C@@H]6CC[C@]54C)[C@@H]3C2)CC1", "growth": "101%"}, {"smiles": "NS(=O)(=O)c1ccc(N2Cc3cc(Cl)ccc3OC3=C2C(=O)N(CC2CCCCC2)C3=O)cc1", "growth": "-72.3% (active)"}, {"smiles": "CCCCc1nc(Cl)c(C2CC(c3ccc(Cl)cc3)=NN2c2cc(Cl)cc(Cl)c2)[nH]1", "note": "(stereo not drawn)", "growth": "96%"}, {"smiles": "C[C@H]1[C@H](C)CC[C@]2(C(=O)OCCOCCOCC[P+](c3ccccc3)(c3ccccc3)c3ccccc3)CC[C@]3(C)C(=CC[C@@H]4[C@@]5(C)CC[C@H](OC(=O)C(Cl)Cl)C(C)(C)[C@@H]5CC[C@]43C)[C@H]12", "growth": "-21.5% (active)"}, {"smiles": "C=C(C)[C@@H]1CC[C@]2(C(=O)N3CCN(C)CC3)CC[C@]3(C)[C@H](CC[C@@H]4[C@@]5(C)C/C(=C/c6ccco6)C(=O)C(C)(C)[C@@H]5CC[C@]43C)[C@@H]12", "growth": "83.7%"}, {"smiles": "Clc1ccc2c(NCCCNC3CCCCC3)ccnc2c1", "growth": "107%"}, {"smiles": "CCSc1nc(Cl)c(C#N)c(-c2ccc(F)cc2)n1", "growth": "102%"}, {"smiles": "COc1cc2c(cc1OCCCOc1cc3c(cc1OC)C(=O)N1CC(F)(F)C[C@H]1C=N3)N=C[C@@H]1CC(F)(F)CN1C2=O", "growth": "34.7%"}, {"smiles": "CN1CCN(CC#CCOC(=O)CNC(=O)[C@]23CCC(C)(C)C[C@H]2C2=CC[C@@H]4[C@@]5(C)CC[C@H](O)C(C)(C)[C@@H]5CC[C@@]4(C)[C@]2(C)CC3)CC1", "growth": "95.4%"}, {"smiles": "COc1cc(C(=O)N2CCN(c3ccccc3OC)CC2)c(NC(=O)c2cnccn2)cc1OCc1ccccc1", "growth": "85.7%"}, {"smiles": "C(=C\\c1cn(-c2ccccc2)nc1-c1ccccc1)/c1nnc(-c2c[nH]c3ccccc23)o1", "growth": "86%"}, {"smiles": "Nc1c(C(=O)Nc2ccccn2)sc2nc3c(cc12)C(=O)CCC3", "growth": "32.9%"}, {"smiles": "C=C1C(=O)O[C@H]2[C@H]1CC/C(COC(=O)CCCCCCC(=O)OC/C1=C/CC[C@@]3(C)O[C@H]3[C@H]3OC(=O)C(=C)[C@@H]3CC1)=C\\CC[C@@]1(C)O[C@@H]21", "growth": "84.6%"}, {"smiles": "O=C(Nc1ccc2ncnc(Nc3ccc(F)c(Cl)c3)c2c1)c1ccccc1", "growth": "87.5%"}, {"smiles": "O=C(NC[C@H](O)CN1CCc2ccccc2C1)c1cc(NC2COC2)ncn1", "growth": "94.4%"}]}]}
